# Results filed as inconclusive are left out. Where a call stands in place of a potency, no number is given. Active and inactive are the calls of the source. Calls come from the whole dose curve; as a rule, active = well fitted inhibition curve with a large enough effect; inconclusive = small, poorly fitted or top-dose-only effect; inactive = flat fitted curve, though single readings scatter.
# Assay: qHTS for differential inhibitors of proliferation of Plasmodium falciparum line Dd2 (AID 1882); note: nearly all actives have a fitted effect of over 65% in size
# Conditions: Potency: Plasmodium falciparum Dd2 proliferation inhibition; series mostly up to 28.7 µM
# Description: NIH Molecular Libraries Probe Production Network [MLPCN]
# NIH National Institute of Allergy and Infectious Diseases [NIAID]
# NIH Chemical Genomics Center [NCGC]
# Assay Provider: Xinzhuan Su, NIAID
# Plasmodium falciparum is a virulent malarial parasite that kills 1-2 million people worldwide each year. Transmitted by mosquitoes, the sporozoite form of the parasite enters the blood stream to infect hepatocytes, where they become merozoites that infect red blood cells (erythrocytes). Within erythrocytes, merozoites begin a […] cycle of growth and division, after which the parasite is released to infect new red blood cells. Gametocytes, which form within erythrocytes as well, circulate in the bloodstream and are ingested by the mosquito, thereby completing the life cycle. To profile malarial isolates for differential chemical responses and to identify inhibitors of malarial growth, an assay that measures P. falciparum growth and replication within erythrocytes was employed. This assay uses a DNA binding fluorescent dye (SYBR Green) to detect parasite DNA following cell lysis. Because mature erythrocytes lack DNA, only Plasmodium-derived DNA is detected. The P. falciparum line Dd2, derived from a malarial isolate from […], was used.
# NCGC Assay Protocol Summary:
# The SYBR Green viability assay was adapted from a method described previously (Plouffe et al., 2008). For screening 3 ul culture medium was dispensed into 1536 well black clear bottom plates (Aurora Biotechnologies) using a Multidrop Combi (Thermo Fisher Scientific Inc.), 23 nL compounds in DMSO were added by a pin tool (Kalypsys), and 5 ul of erythrocytes infected with P. falciparum line Dd2 (0.3% parasitemia, 2.5% hematocrit final concentration) were added. The plates were incubated at 37 C in a humidified incubator in 5% CO2 for 72 h, and 2 ul lysis buffer (20 mM Tris HCl, 10 mM EDTA, […]% saponin, 1.6% triton X, 10X SYBR Green I supplied as 10,000X […] by Invitrogen) was added to each well. The plates were mixed for 25 sec with gentle shaking and incubated overnight at room temperature in the dark. The following morning, fluorescence intensity at 485(14) nm excitation and 535(25) nm emission wavelengths was measured on an EnVision (Perkin Elmer) plate reader. Plate reads were normalized relative to the control inhibitor (0.29 uM artemisinin) and vehicle (DMSO) wells present on each plate and then corrected by an algorithm using vehicle-only control plates at the beginning and end of the compound plate stack.
# Plouffe D, Brinker A, McNamara C, Henson K, Kato N, Kuhen K, Nagle A, Adrian F, Matzen JT, Anderson P, Nam TG, Gray NS, Chatterjee A, Janes J, Yan SF, Trager R, Caldwell JS, Schultz PG, Zhou Y, Winzeler EA. […] Proc Natl Acad Sci U S A. 2008, 105(26), pp 9059-64.
# Potency is the fitted concentration of half-maximal effect.
row,Compound,Potency
1,O=[N+]([O-])c1ccc(-c2nc(-c3ccc(F)cc3)c(-c3ccncc3)[nH]2)cc1,6.31 µM (active)
2,Cn1cnc2c(NCc3ccccc3)nc(NCCO)nc21,inactive
3,O=C1NC(c2cccc([N+](=O)[O-])c2)=CCN1c1ccccc1O,inactive
4,NC(N)=NCCCCN=C(N)N,inactive
5,C[C@]12CCC(=O)C=C1CC[C@@H]1[C@@H]2[C@@H](O)C[C@@]2(C)[C@H]1CC[C@]2(O)C(=O)COC(=O)CCC(=O)O,inactive
6,CC(C)N(CCC(=O)c1ccc2ccccc2c1)Cc1ccccc1,inactive
7,C[N+](C)(C)CCO,inactive
8,CN(C)c1cc2c(Nc3ccc4c(cnn4Cc4ccccc4)c3)ncnc2cn1,11.2 µM (active)
9,COc1ccccc1N1CCN(CCN2C(=O)CC3(CCCC3)CC2=O)CC1,inactive
10,COc1cccc2c1[C@@H]1CN(CCCCn3c(=O)[nH]c4c(sc5ncc(-c6ccccc6)nc54)c3=O)C[C@@H]1CO2,inactive
